Here are results for 14 compounds from PubChem BioAssay (NCI).

Structures are written as SMILES. This is part of a sample that, as a whole, favours compounds with a hit. Of some 83,000 tested, about 20% had one in any assay.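 Growth was measured after 48 h exposure to one concentration of compound in 96-well plates. Values under 10 count as active.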 Values without a mark were called inactive. Calls of active or inactive are those of the source.

Test systems include NCI-H23 lung; NCI-H226 lung; NCI-H322M lung; HOP-62 NSCLC; NCI-H460 lung; HOP-92 NSCLC; NCI-H522 lung; A549/ATCC NSCLC; 786-0 renal; COLO 205 colon.
Common to all, as to experiment: NCI-60 one-dose screen, 48 h (100 = growth as untreated, 0 = no growth, -100 = all killed)
Common to all, as to conditions: 10 µM unless noted

In the case of `O=C(/C=C/c1cccc(O)c1)c1cccc(-n2cc(-c3ccc4ccccc4c3)[nH]c2=O)c1`, the growth is 28.2% with NCI-H23 lung; 88.9% with NCI-H226 lung; 4.64% (active) in the assay with NCI-H322M lung; -20.9% (active) in the assay with HOP-62 NSCLC; -9.23% (active) in the assay with NCI-H460 lung; 42.6% in the assay with HOP-92 NSCLC. Moreover, the growth in the assay on NCI-H522 lung was 75.9%; in the assay with A549/ATCC NSCLC, 61.8%; in the assay with 786-0 renal, -87.9% (active); with COLO 205 colon, -8.8% (active).
With `N#Cc1c2c(nn(-c3ccccc3)c1=O)C(O)=C([N+](=O)[O-])C(c1ccccc1)C2` (stereo not given), the growth was 86% in the assay on NCI-H23 lung; 102% in the assay on NCI-H226 lung; 93.1% in the assay with NCI-H322M lung; 78.3% in the assay with HOP-62 NSCLC; 91.6% in the assay with NCI-H460 lung; 76% in the assay with HOP-92 NSCLC. Moreover, the growth in the assay on NCI-H522 lung is 77.8%; in the assay with A549/ATCC NSCLC, 93.4%; with 786-0 renal, 58%; in the assay with COLO 205 colon it was 99.4%.
Turning to `Fc1c[c-]c(-c2ccccn2)c(F)c1.[CH3-].[Pt+2].c1ccc(P(C[PH+](c2ccccc2)c2ccccc2)c2ccccc2)cc1`, the growth in the assay on NCI-H23 lung is -51.1% (active); in the assay with NCI-H226 lung, 3.56% (active); with NCI-H322M lung, 2.51% (active); in the assay on HOP-62 NSCLC, 0.563% (active); with NCI-H460 lung, -68.8% (active); in the assay on HOP-92 NSCLC, -80.7% (active). Moreover, the growth in the assay on NCI-H522 lung is -24% (active); in the assay with A549/ATCC NSCLC it was -0.672% (active); in the assay with 786-0 renal, -52.5% (active); in the assay on COLO 205 colon, -29.9% (active).
Regarding `COc1ccc(-c2cc(-c3cc(OC)c(OC)c(OC)c3)c(C#N)c(N3CCOCC3)n2)cc1O`, the growth in the assay with NCI-H23 lung was -6.35% (active); with NCI-H226 lung, 108%; in the assay on NCI-H322M lung it was 65.5%; with HOP-62 NSCLC, 68.4%; with NCI-H460 lung, 48.1%; in the assay with HOP-92 NSCLC it was 42.8%. Moreover, the growth was 58.4% in the assay with NCI-H522 lung, 65.8% with A549/ATCC NSCLC, 68.9% in the assay with 786-0 renal and 97.2% in the assay on COLO 205 colon.
Consider `OC(c1cccc(-n2ccc(C(F)(F)F)n2)c1)c1cnccc1NC1CCCCCC1` (stereo not given), for which the growth in the assay on NCI-H23 lung is 53.1%; in the assay with NCI-H226 lung, 67.3%; in the assay with NCI-H322M lung, 6.47% (active); in the assay on HOP-62 NSCLC it was 73.7%; in the assay on NCI-H460 lung, -64.6% (active); in the assay on HOP-92 NSCLC, -5.13% (active). Besides, the growth in the assay with NCI-H522 lung is 43.9%; in the assay with A549/ATCC NSCLC, 50.2%; in the assay on 786-0 renal, 28.9%; with COLO 205 colon, -47.2% (active).
Turning to `O=c1c2cc(F)ccc2sc2c(Nc3cccnc3)nc3ccccc3c12`, the growth with NCI-H23 lung was 78.8%; in the assay on NCI-H226 lung, 90.5%; with NCI-H322M lung, 88.8%; in the assay with HOP-62 NSCLC, 96.1%; with NCI-H460 lung it was 68.5%; with HOP-92 NSCLC, 75.1%. Besides, the growth in the assay with NCI-H522 lung is 94.3%; in the assay with A549/ATCC NSCLC it was 73.7%; in the assay on 786-0 renal it was 86.9%; in the assay with COLO 205 colon, 85%.
Turning to `Cc1ccc(C2SCC(=O)N2Cc2ccccc2)cc1` (stereo not given), the growth was 100% in the assay with NCI-H23 lung; 96% in the assay with NCI-H226 lung; 95.6% in the assay with NCI-H322M lung; 104% in the assay on HOP-62 NSCLC; 115% in the assay on NCI-H460 lung; 81.7% with HOP-92 NSCLC. The growth with NCI-H522 lung was 83.6%; in the assay with A549/ATCC NSCLC it was 102%; in the assay on 786-0 renal, 89.2%; in the assay with COLO 205 colon it was 109%.
For the compound `CCN1C(=O)N(CC)C2Nn3c(s/c(=C\c4cccc([N+](=O)[O-])c4)c3=O)=NC21` (stereo not given), the growth was 57.7% in the assay with NCI-H23 lung; 88% in the assay with NCI-H226 lung; 64.3% in the assay with NCI-H322M lung; 62.3% in the assay with HOP-62 NSCLC; 23.8% in the assay with NCI-H460 lung; 75.8% in the assay with HOP-92 NSCLC. The growth in the assay on NCI-H522 lung is 18.5%; in the assay with A549/ATCC NSCLC, 45.1%; in the assay with 786-0 renal it was 36%; in the assay with COLO 205 colon it was 6.72% (active).
For the compound `CC(C)(C)OC(=O)Nc1ccc2c(c1)C(NC(=O)Nc1cccc(C#N)c1)CC(C)(C)O2` (stereo not given), the growth was 41% in the assay on NCI-H23 lung; 48.4% with NCI-H226 lung; 73.6% with NCI-H322M lung; 45.8% with HOP-62 NSCLC; 25.9% in the assay with NCI-H460 lung; 39.1% in the assay with HOP-92 NSCLC. For the same compound, the growth in the assay with NCI-H522 lung was 33.7%; in the assay with A549/ATCC NSCLC, 40%; in the assay with 786-0 renal, 50.8%; in the assay with COLO 205 colon, 53.7%.
`N=C1C(c2nc(-c3ccc(Br)cc3)cs2)=C(O)CN1CC1CCCO1` (stereo not given): the growth in the assay with NCI-H23 lung is 88.8%; in the assay on NCI-H226 lung, 103%; in the assay on NCI-H322M lung, 103%; with HOP-62 NSCLC, 18.5%; in the assay with NCI-H460 lung it was 60.2%; in the assay with HOP-92 NSCLC, 69.6%. Besides, the growth is 99.6% in the assay on NCI-H522 lung, 75.2% in the assay with A549/ATCC NSCLC, 61.7% with 786-0 renal and 90.8% in the assay with COLO 205 colon.
As for `COc1ccc(CNC(=O)C(O)C(Cc2ccccc2)NC(=O)c2[nH]c3ccccc3c(=O)c2C)cc1OC` (stereo not given), the growth in the assay with NCI-H23 lung was 102%; in the assay with NCI-H226 lung, 98.1%; in the assay on NCI-H322M lung, 104%; in the assay on HOP-62 NSCLC it was 102%; with NCI-H460 lung, 103%; with HOP-92 NSCLC, 110%. The growth was 93% in the assay with NCI-H522 lung, 103% in the assay on A549/ATCC NSCLC, 101% in the assay with 786-0 renal and 123% in the assay with COLO 205 colon.
For `COc1ccc(-c2csc(C3=C(O)CN(C(C)C)C3=N)n2)cc1OC`, the growth with NCI-H23 lung is 101%; with NCI-H226 lung, 84.4%; with NCI-H322M lung it was 91.6%; with HOP-62 NSCLC, 87%; in the assay with NCI-H460 lung, 120%; in the assay with HOP-92 NSCLC, 43%. The growth with NCI-H522 lung is 89.1%; in the assay with A549/ATCC NSCLC, 88.7%; in the assay with 786-0 renal, 89.7%; in the assay with COLO 205 colon, 128%.
As to `C[n+]1cc2c3c(ccc2c2ccc4cc5c(cc4c21)OCO5)OCO3`, the growth with NCI-H23 lung was -67% (active); with NCI-H226 lung, -87.7% (active); with NCI-H322M lung, -93.8% (active); with HOP-62 NSCLC it was -83.8% (active); in the assay with NCI-H460 lung it was -54.7% (active); in the assay on HOP-92 NSCLC it was -80.6% (active). Moreover, the growth in the assay with NCI-H522 lung is -74.2% (active); in the assay on A549/ATCC NSCLC it was -86.2% (active); with 786-0 renal, -87.5% (active); in the assay with COLO 205 colon, -84.5% (active).
On to `Cc1ccc(/C=C/c2c(C(=O)/C=C/c3ccc(C(F)(F)F)cc3)c(C)nc3ccccc23)cc1`, for which the growth was -31.3% (active) in the assay with NCI-H23 lung; -46.1% (active) in the assay with NCI-H226 lung; -1.68% (active) with NCI-H322M lung; -37.2% (active) with HOP-62 NSCLC; -69.6% (active) in the assay with NCI-H460 lung; -76% (active) in the assay on HOP-92 NSCLC. Also, the growth is -10.5% (active) with NCI-H522 lung, 77.2% with A549/ATCC NSCLC, -74.9% (active) with 786-0 renal and -24.3% (active) with COLO 205 colon.
